Assay outcomes as filed in PubChem BioAssay.
Only some compounds are listed: those with a hit (about 21% of all), similar ones and a draw of the others.
Pf growth 48h = Primary qHTS for delayed death inhibitors of the malarial parasite plastid, 48 hour incubation; hit rate 5.9% among 310,000; Potency, µM (series often up to 28.7 µM), actives largely listed as inhibitors; AID 504832, 2011; P. falciparum luciferase growth in erythrocytes, 48 h
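Read-out is firefly luciferase luminescence from an integrated reporter in P. falciparum, so falling signal marks reduced parasite growth. Infected erythrocytes were at 2% hematocrit and 0.1% parasitemia (final) in Albumax-supplemented RPMI 1640.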
Shiga toxin inh = A qHTS for Small Molecule Inhibitors of Shiga Toxin. AID 2315, 2010. inhibition, % at 38.7 µM. Vero cells, Shiga toxin protein synthesis inhibition reporter. hit rate 9.2% among 290,000; in the data active means inhibition mostly above about 28%, no sharp cut-off; inactive means mostly below about 43%
Cycloheximide cs = Cycloheximide Counterscreen for Small Molecule Inhibitors of Shiga Toxin. hit rate 12% among 300,000. AID 2314, 2010. max response, %. cell reporter, cycloheximide protein synthesis inhibition counterscreen; in the data active means max response mostly above about 13%, no sharp cut-off; inactive means mostly below about 14%; further: read at 38.3 µM for the half of the compounds with a filed dose
AMA1-RON2 inh = qHTS for Inhibitors of AMA1-RON; Towards Development of Antimalarial Drug Lead: Primary Screen; Plasmodium falciparum AMA1 (3D7) - RON2 peptide interaction; AlphaScreen AMA1-biotinylated RON2 peptide binding; Potency, µM (highest dose often 58.2 µM), actives largely listed as inhibitors; hit rate 0.2% among 360,000; AID 720542, 2013; further: nearly all actives have a fitted effect of over 45% in size
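AMA1 (3D7) with his tag at 25 nM final met compounds first, then biotinylated RON2 peptide at 25 nM; detection used donor plus acceptor beads, 10 µg/mL apiece, read by AlphaScreen after 30 min at room temperature.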
Pf growth 96h = Primary qHTS for delayed death inhibitors of the malarial parasite plastid, 96 hour incubation. P. falciparum luciferase reporter growth, 96 h. Potency, µM (series often up to 28.7 µM), most hits filed as inhibitors. hit rate 6.9% among 320,000. AID 504834, 2011
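Cell-based qHTS: luciferase-tagged P. falciparum in erythrocytes (2% hematocrit, 0.05% parasitemia final) incubated with compounds for 96 hours, 37 C, 5% CO2; luciferase detection reagent then added and luminescence measured.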
HCV inh = qHTS Assay for Inhibitors of Hepatitis C Virus (HCV) | Huh7.5.1 HCVcc-Cre infection, luciferase reporter, 44 h | Potency, µM (top dose mostly 41.8 µM), hits mostly inhibitors | hit rate 3.4% among 340,000
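Infectious HCV cell culture screen: compound-treated cells (1,000/well, pre-plated 4 h) are infected with HCVcc-Cre at roughly 0.5 moi and grown 44 h. Infection is quantified by luciferase signal after 15 min substrate incubation at room temperature.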
Of the large screens only hits and unclear results are named; the others gave an inactive call. Unless noted, the call rests on the fitted dose curve; in most records, active means well fitted curve in the direction sought with a large enough effect; inconclusive means small, poorly fitted or top-dose-only effect, or another doubt; inactive means no such curve, though single readings can be large; an effect the other way counts as inactive or inconclusive.

CC1=CC(C)(C)Nc2ccc(OC(=O)C(Cc3ccccc3)N3C(=O)c4ccccc4C3=O)cc21 (stereo not drawn)	Pf growth 48h inconclusive, AMA1-RON2 inh inconclusive
O=C(Nc1ccc([N+](=O)[O-])c(NC(=O)C2CCCO2)c1)C1CCCO1 (stereo not drawn)	Pf growth 96h inconclusive
Cc1ccc(S(=O)(=O)Nc2ccc(S(=O)(=O)N3CCOCC3)cc2)cc1[N+](=O)[O-]	Pf growth 96h inconclusive
Cc1ccc(NC(=O)NC2CCCCC2)c(C)c1	none
COc1cc(OC)c(CN2CCCCCCC2)cc1Br	Pf growth 96h 13µM (no result: Pf growth 48h)
CN(CC(=O)Nc1c(Cl)cccc1Cl)C(=O)CCNS(=O)(=O)c1ccccc1C(F)(F)F	none (no result: Shiga toxin inh, Cycloheximide cs)
COc1ccc(CN2C(=O)c3cccnc3C2=O)cc1S(=O)(=O)NCc1ccco1	Shiga toxin inh 51.2, Cycloheximide cs 21.0, Pf growth 96h inconclusive
O=C(Nc1ccc(N2CCOCC2)c(Cl)c1)c1ccccc1Cl	Shiga toxin inh 60, Cycloheximide cs 30, Pf growth 96h inconclusive, HCV inh inconclusive
COc1ccc(N=C2S/C(=C\c3ccc(OC(C)C(=O)O)c(OC)c3)C(=O)N2CCc2c[nH]c3ccccc23)cc1 (stereo not drawn)	Pf growth 48h inconclusive, Pf growth 96h 1.65µM, HCV inh inconclusive
O=C(CCC(=O)Nc1ccccc1)N/N=C/c1ccncc1	Pf growth 48h inconclusive, Cycloheximide cs 23
Cc1ccccc1-c1cnc(C(O)c2ccc(-c3ccccc3)cc2)[nH]1 (stereo not drawn)	none (no result: Pf growth 48h, Shiga toxin inh, Cycloheximide cs, Pf growth 96h, HCV inh)
COc1ccc2cc(/C(C)=N/NC(=S)Nc3cc(S(=O)(=O)N4CCOCC4)ccc3N3CCOCC3)ccc2c1	Pf growth 48h 1.5µM, Cycloheximide cs 21, Pf growth 96h inconclusive (no result: AMA1-RON2 inh, HCV inh)
O=Nc1c(O)n(Cc2ccc(Cl)cc2)c2ccccc12	Pf growth 48h 13µM, Pf growth 96h inconclusive
CCCc1cc(C(=O)Nc2ccc(C(=O)c3ccc(F)cc3)cc2)n(C)n1	Pf growth 48h inconclusive, Pf growth 96h inconclusive, HCV inh 10µM
CCn1nnc(NC(=O)c2ccc(-c3ccccc3[N+](=O)[O-])o2)n1	Cycloheximide cs 16.9
Cc1coc2c(C)c3oc(=O)c(CCC(=O)N4C[C@H]5C[C@@H](C4)c4cccc(=O)n4C5)c(C)c3cc12	Pf growth 48h 3.3µM, Pf growth 96h inconclusive
O=C(Cn1cc[n+](CC(=O)c2ccccc2)c1)c1ccccc1	Pf growth 48h 1.04µM, Pf growth 96h inconclusive
COC(=O)[C@@]1(Cc2ccc(OC)cc2)[C@H]2c3cc(C(=O)N4CCCC4)n(CCO)c3C[C@H]2CN1C(=O)c1ccccc1	Pf growth 48h inconclusive, Pf growth 96h 4.7µM
COc1ccccc1CN1CC(C(=O)NCc2nccn2C)CCC1=O (stereo not drawn)	none
COC(=O)COn1c(-n2nc(C)cc2C)nc2ccccc2c1=O	Pf growth 48h 9.3µM (no result: Pf growth 96h)
O=C(Cc1c(F)cccc1Cl)Nc1ccncc1	none
COC(=O)C[C@H]1C=C[C@@H](C(C(=O)OC)C(=O)OC)CN1C(C)=O	none (no result: Pf growth 48h, Shiga toxin inh, Cycloheximide cs, Pf growth 96h)
O=C(Nc1ccc2nn(-c3ccc(F)cc3)nc2c1)c1cccnc1	Pf growth 48h inconclusive, HCV inh inconclusive
C[C@@H]1C[C@H](Nc2ccccc2)c2ccccc2N1C(=O)c1cccnc1	HCV inh inconclusive
COc1ccccc1N1CCN(C(=O)CN2C(=O)c3cccc4cccc(c34)C2=O)CC1	Pf growth 48h inconclusive, HCV inh inconclusive
CN(C)c1cccc(C(=O)Nc2ccc(N3CCOCC3)cc2)c1	Cycloheximide cs 23 (no result: Pf growth 96h)
CC(=O)c1ccc(NC(=O)CSc2ccc(-c3sc(C)nc3C)nn2)cc1	Pf growth 48h inconclusive, Cycloheximide cs 12.9, Pf growth 96h inconclusive, HCV inh inconclusive
O=C(COC(=O)c1ccc([N+](=O)[O-])s1)Nc1ccccc1	none
O=C(NCC1(c2ccccc2)CCOCC1)c1cccs1	none
Oc1ccccc1Nc1nc(NCc2ccco2)c2ccccc2n1	Pf growth 48h inconclusive, Pf growth 96h 2.08µM, HCV inh 12.6µM
COc1cc(-c2c(C#N)c(N)nc3c2CCCC3)cc(OC)c1OC	Pf growth 48h inconclusive, Pf growth 96h inconclusive
